Among the test systems are MOLT-4 leukemia; SR leukemia; RPMI-8226 leukemia; OVCAR-8 ovarian; OVCAR-5 ovarian; OVCAR-4 ovarian; SK-OV-3 ovarian; IGROV1 ovarian; OVCAR-3 ovarian; HS 578T breast.
What all share (experiment): NCI-60 one-dose screen, 48 h (100 = growth as untreated, 0 = no growth, -100 = all killed)
What all share (details): 10 µM

The panel holds about 83,000 compounds, 20% with a hit somewhere; the sample as a whole holds those more often.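 For each line, cells grew in 96-well plates with the test compound present at a single concentration for 48 hours.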 Unmarked numbers belong to inactive results. Calls of active or inactive are those of the source. The calls were made as follows: active = growth percent below 10; inactive = the rest.

As to `CC(=O)[O][Hg][c]1c(C)c(C)cc(C)c1C`, the growth in the assay on MOLT-4 leukemia was -5.69% (active); in the assay on SR leukemia, -27.6% (active); in the assay on RPMI-8226 leukemia, 7.45% (active); in the assay with OVCAR-8 ovarian it was 15.3%; with OVCAR-5 ovarian, -9.8% (active); with OVCAR-4 ovarian, -93.2% (active). The growth in the assay on SK-OV-3 ovarian is 97.5%; with IGROV1 ovarian, -73.2% (active); in the assay on OVCAR-3 ovarian, -93.6% (active); with HS 578T breast, -1.53% (active).

As to `N#CCc1ccccc1`, the growth in the assay on MOLT-4 leukemia was 97.9%; in the assay on SR leukemia it was 104%; with RPMI-8226 leukemia, 101%; in the assay on OVCAR-8 ovarian it was 105%; in the assay with OVCAR-5 ovarian, 101%; in the assay with OVCAR-4 ovarian, 94.6%. For the same molecule, the growth in the assay on SK-OV-3 ovarian was 98.4%; in the assay on IGROV1 ovarian it was 115%; with OVCAR-3 ovarian it was 111%; in the assay on HS 578T breast, 106%.

For the molecule `O=[N+]([O-])c1ccc(Br)c([N+](=O)[O-])c1`, the growth in the assay on MOLT-4 leukemia was 68.4%; with SR leukemia, 21.8%; with RPMI-8226 leukemia it was 102%; with OVCAR-8 ovarian, 91.9%; in the assay with OVCAR-5 ovarian it was 108%; with OVCAR-4 ovarian, 103%. The growth is 113% in the assay with SK-OV-3 ovarian, 63.5% in the assay with IGROV1 ovarian, 87.8% in the assay with OVCAR-3 ovarian and 105% in the assay with HS 578T breast.

With `O=C1C(=O)c2ccccc2-c2ccccc21`, the growth in the assay with MOLT-4 leukemia is -26.9% (active); in the assay with SR leukemia, 0.843% (active); with RPMI-8226 leukemia it was -32.7% (active); with OVCAR-8 ovarian, -97.6% (active); with OVCAR-5 ovarian, -63.8% (active); in the assay with OVCAR-4 ovarian, -100% (active). For the same molecule, the growth in the assay with SK-OV-3 ovarian is 93.7%; in the assay with IGROV1 ovarian it was -61.7% (active); in the assay on OVCAR-3 ovarian it was -91% (active); in the assay on HS 578T breast, -20.1% (active).

For the molecule `[Cl][Hg][c]1ccc(Cl)s1`, the growth with MOLT-4 leukemia was -11.5% (active); in the assay with SR leukemia, -17.1% (active); in the assay on RPMI-8226 leukemia, 18.5%; in the assay with OVCAR-8 ovarian, 60%; in the assay with OVCAR-5 ovarian, 28.2%; in the assay with OVCAR-4 ovarian, 11.2%. Also, the growth in the assay with SK-OV-3 ovarian was 98.2%; in the assay on IGROV1 ovarian, 26.2%; with OVCAR-3 ovarian, -78.7% (active); in the assay with HS 578T breast it was 59.1%.

Regarding `[Cl][Sn]([c]1ccccc1)([c]1ccccc1)[c]1ccccc1`, the growth in the assay with MOLT-4 leukemia was -7.21% (active); in the assay with SR leukemia, -21% (active); in the assay on RPMI-8226 leukemia, -28% (active); in the assay with OVCAR-8 ovarian, -74.5% (active); in the assay with OVCAR-5 ovarian, -84.1% (active); in the assay on OVCAR-4 ovarian it was -88.9% (active). Further, the growth in the assay on SK-OV-3 ovarian was -97.3% (active); in the assay with IGROV1 ovarian, -76.8% (active); in the assay with OVCAR-3 ovarian, -94.2% (active); in the assay on HS 578T breast, 0.581% (active).

As for `ClCc1ccc2ccccc2n1`, the growth with MOLT-4 leukemia was 81.3%; with SR leukemia, 88.2%; with RPMI-8226 leukemia, 98.6%; in the assay on OVCAR-8 ovarian, 101%; with OVCAR-5 ovarian it was 83.4%; in the assay on OVCAR-4 ovarian, 101%. For the same molecule, the growth with SK-OV-3 ovarian is 113%; in the assay on IGROV1 ovarian, 78.2%; in the assay with OVCAR-3 ovarian, 99%; with HS 578T breast, 97.4%.

As to `Oc1c(Cl)cc(Cl)c2ccccc12.[Cu+2]`, the growth is 70.7% in the assay with MOLT-4 leukemia; 31.4% in the assay on SR leukemia; 83% in the assay on OVCAR-8 ovarian; 127% in the assay with OVCAR-5 ovarian; 55.8% in the assay on OVCAR-4 ovarian; 87.2% in the assay with SK-OV-3 ovarian. Further, the growth in the assay on IGROV1 ovarian is 74.8%; in the assay with OVCAR-3 ovarian, 79.7%; in the assay on HS 578T breast, 88.9%.

For the molecule `CC(=O)Nc1c2sscc-2n(C)c1=O`, the growth in the assay on MOLT-4 leukemia is -58% (active); with SR leukemia, -27.4% (active); in the assay with RPMI-8226 leukemia, -51.8% (active); in the assay with OVCAR-5 ovarian, -60.4% (active); in the assay on OVCAR-4 ovarian, -96.4% (active); with SK-OV-3 ovarian, -100% (active). For the same molecule, the results for the growth in the assay on IGROV1 ovarian, in the assay with OVCAR-3 ovarian and in the assay with HS 578T breast were -88.4% (active), -100% (active) and -57% (active), respectively.

Regarding `COc1ccccc1/C=C/[N+](=O)[O-]`, the growth in the assay with MOLT-4 leukemia is 53.3%; with SR leukemia, -11.9% (active); in the assay with OVCAR-8 ovarian, 63.3%; in the assay on OVCAR-5 ovarian, 85.6%; in the assay with SK-OV-3 ovarian, 113%; in the assay on IGROV1 ovarian it was 53%. Moreover, the growth with OVCAR-3 ovarian was 49.9%; with HS 578T breast it was 79%.

Take `O=C1C=Cc2ccccc2C1=O`: the growth with MOLT-4 leukemia is 95.2%; in the assay on SR leukemia it was 61.8%; in the assay on RPMI-8226 leukemia, 93.6%; with OVCAR-8 ovarian, 87.9%; in the assay on OVCAR-5 ovarian, 120%; in the assay on SK-OV-3 ovarian, 71.9%. The results for the growth with IGROV1 ovarian, with OVCAR-3 ovarian and in the assay with HS 578T breast were 77.7%, 96.9% and 90.9%, respectively.

On to `O=C(CBr)Nc1ccc(Cl)cc1`, for which the growth in the assay on MOLT-4 leukemia was 20.7%; in the assay on SR leukemia it was -28.8% (active); with RPMI-8226 leukemia, 73.4%; with OVCAR-8 ovarian, 96.6%; with OVCAR-5 ovarian it was 66.6%; in the assay on OVCAR-4 ovarian, 89.2%. In addition, the growth was 108% with SK-OV-3 ovarian, 68.9% in the assay on OVCAR-3 ovarian and 115% in the assay on HS 578T breast.

As for `COC(C(=O)C(O)C(C)O)C1Cc2cc3cc(OC4CC(OC(C)=O)C(OC5CC(O)C(OC)C(C)O5)C(C)O4)cc(O)c3c(O)c2C(=O)C1OC1CC(OC2CC(OC3CC(C)(O)C(OC(=O)C(C)C)C(C)O3)C(O)C(C)O2)C(O)C(C)O1` (stereo not drawn), the growth was -25.4% (active) in the assay with MOLT-4 leukemia; -23.4% (active) in the assay with SR leukemia; -32.4% (active) in the assay on RPMI-8226 leukemia; -43.5% (active) with OVCAR-5 ovarian; -0.721% (active) with OVCAR-4 ovarian; 9.37% (active) in the assay on SK-OV-3 ovarian. For the same molecule, the values for the growth with IGROV1 ovarian and in the assay on OVCAR-3 ovarian were -39.4% (active) and -4.25% (active), respectively.

On to `C=C1C(=O)O[C@@H]2C[C@@H](C)[C@@H]3C=CC(=O)[C@@]3(C)[C@@H](O)[C@H]12`, for which the growth in the assay on MOLT-4 leukemia is -48.5% (active); in the assay on SR leukemia, -11.7% (active); in the assay on RPMI-8226 leukemia, -52.3% (active); in the assay with OVCAR-5 ovarian it was 5.71% (active); in the assay on OVCAR-4 ovarian, -36.6% (active); in the assay with SK-OV-3 ovarian, 11.5%. In addition, the growth was -90.5% (active) in the assay with IGROV1 ovarian, -100% (active) in the assay with OVCAR-3 ovarian and 18.2% with HS 578T breast.

On to `COC12c3c(C)cc(O)c4c(=O)occ(c34)C(=O)C1C13COC(=O)c4c(O)cc(C)c(c41)C(=O)C2C3OC(C)=O` (stereo not drawn), for which the growth in the assay on MOLT-4 leukemia is 102%; in the assay with SR leukemia, 92.4%; with RPMI-8226 leukemia it was 90.6%; with OVCAR-8 ovarian, 105%; in the assay with OVCAR-5 ovarian, 91.4%; in the assay with OVCAR-4 ovarian, 100%. For the same molecule, the growth in the assay on SK-OV-3 ovarian is 93.4%; in the assay with OVCAR-3 ovarian, 105%; with HS 578T breast, 112%.

As for `CC(C)(C)OOC(=O)/C=C\C(=O)OOC(C)(C)C`, the growth with MOLT-4 leukemia is 107%; in the assay with SR leukemia, 93.5%; in the assay with RPMI-8226 leukemia, 112%; in the assay with OVCAR-8 ovarian it was 97.4%; in the assay with OVCAR-5 ovarian, 99.3%; in the assay with OVCAR-4 ovarian, 104%. Further, the results for the growth with SK-OV-3 ovarian, in the assay on OVCAR-3 ovarian and with HS 578T breast were 108%, 113% and 113%, respectively.

In the case of `CC(C)C1(NC(=O)C2CC3c4cccc5[nH]cc(c45)CC3N(C)C2)OC2(O)C3CCCN3C(=O)C(Cc3ccccc3)N2C1=O` (stereo not drawn), the growth in the assay with MOLT-4 leukemia was 65.8%; in the assay on SR leukemia it was 87.8%; in the assay with RPMI-8226 leukemia, 108%; in the assay on OVCAR-5 ovarian, 72.2%; in the assay on OVCAR-4 ovarian, 70.9%; with SK-OV-3 ovarian, 116%. Besides, the growth was 108% with IGROV1 ovarian, 116% in the assay on OVCAR-3 ovarian and 99.5% with HS 578T breast.
